# From article PMC5540273 (PLoS ONE, 2017)
# Experiments:
# Details in all cases: concentration: 1 μM, replicates: in singlicate; n = 1
# MERTK = system: MERTK
# MET = system: MET
# MINK = system: T1, MINK
# T1 construct: gene MINK1
# MKK7 = system: MKK7
# MKNK1 = system: MKNK1
# MKNK2 = system: MKNK2
# MLCK = system: T2, MLCK
# T2 construct: gene MYLK3
# MLK1 = system: T3, MLK1
# T3 construct: gene MAP3K9
# MLK2 = system: MLK2
# MLK3 = system: MLK3
# 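Note: KINOMEscan kinase panel screen.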
Structure (SMILES),%Inh (MERTK),%Inh (MET),%Inh (MINK),%Inh (MKK7),%Inh (MKNK1),%Inh (MKNK2),%Inh (MLCK),%Inh (MLK1),%Inh (MLK2),%Inh (MLK3)
COc1ccc(NC(=O)c2ccc(-c3cc(-c4nnc(C)o4)ccc3C)cc2)cc1 [GW595885],21%,0%,0%,34%,2%,12%,0%,0%,0%,11%
O=C(Nc1n[nH]c2nc(-c3ccco3)c(Br)cc12)c1ccc(CN2CCCC2)cc1.O=C(O)[C@H](O)[C@@H](O)C(=O)O [SB-742352],22%,0%,0%,0%,0%,0%,69%,0%,0%,10%
CC(C)N1CCC(n2cnc(-c3ccc(F)cc3)c2-c2ccnc(N)n2)CC1 [SB-223132],0%,14%,7%,0%,2%,0%,0%,0%,4%,0%
Cl.Cn1ccc(-c2cccc(Nc3ccnc4cc(-c5nccs5)ccc34)c2)n1 [GW525701],23%,0%,54%,0%,7%,1%,14%,0%,0%,0%
